Source: the supplement of paper PMC8699584
± gives the standard deviation of the averaged measurements.

tested on: Mv4-11; test: cell viability relative to DMSO control (bortezomib = 0%); higher = less growth inhibition; conditions: 10 nM; 72 h
Summary of the method: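 Viability was determined with CellTiter-Glo luminescence. Acute myeloid leukemia cells (1000 per well, 50 µL) were exposed for 72 h to 679 approved and investigational compounds at a single 10 nM dose in 384-well plates. Percentages came from per-plate linear regression, setting DMSO-treated wells to 100% and positive-control-treated wells to 0%.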

| SMILES | cell viability [%] |
| --- | --- |
| COC(=O)C1(OC)CC2OC1(C)n1c3ccccc3c3c4c(c5c6ccccc6n2c5c31)C(=O)N(C)C4 (stereo not drawn) | 109 ± 2 |
| COC[C@H]1OC(=O)c2coc3c2[C@@]1(C)C1=C(C3=O)[C@@H]2CCC(=O)[C@@]2(C)C[C@H]1OC(C)=O [Wortmannin] | 110.22 ± 0.09 |
| COc1ccc2c(c[n+](C)c3c4cc5c(cc4ccc23)OCO5)c1OC [Chelerythrine chloride] | 112 ± 6.5 |
| C/C(O)=C(\C#N)C(=O)Nc1cc(Br)ccc1Br | 114 ± 7.8 |
| COc1cc([C@@H]2c3cc4c(cc3[C@H](O)[C@H]3COC(=O)[C@@H]23)OCO4)cc(OC)c1OC [Picropodophyllin (PPP)] | 109 ± 3.8 |
| COc1ccc(N(C(=O)Oc2c(C)cccc2C)c2ccnc(Nc3ccc(N4CCN(C)CC4)cc3)n2)c(OC)c1 | 108 ± 5.2 |
| O=C(O)c1nn(Cc2ccc(Cl)cc2Cl)c2ccccc12 [Lonidamine] | 120 ± 4.8 |
| CN[C@@H]1C[C@H]2O[C@@](C)([C@@H]1OC)n1c3ccccc3c3c4c(c5c6ccccc6n2c5c31)C(=O)NC4 [Staurosporine] | 5.41 ± 3.4 |
| N#C/C(=C\c1ccc(O)c(O)c1)C(N)=S | 104 ± 2.4 |
| CC(=O)N[C@H]1[C@@H](O[C@@H]2O[C@H](CC(O)[C@H]3O[C@@H](n4ccc(=O)[nH]c4=O)[C@H](O)[C@@H]3O)[C@H](O)[C@H](O)[C@H]2NC(=O)/C=C/CC(C)C)O[C@H](CO)[C@@H](N)[C@@H]1O (stereo partly drawn) [Tunicamycin] | 103 ± 3.8 |
| Cc1ccccc1-n1c(Cn2cnc3c(N)ncnc32)nc2cccc(C)c2c1=O | 111 ± 5.5 |
| CC(C)(C)c1cc(C=C(C#N)C#N)cc(C(C)(C)C)c1O [Tyrphostin 9] | 99.7 ± 4.1 |
| O=c1[nH]c2ccccc2n1C1CCN(Cc2ccc(-c3[nH]c4cc5ncnc5cc4nc3-c3ccccc3)cc2)CC1 [AKT inhibitor VIII] | 103 ± 5.7 |
| CC(C)=CCC[C@](C)(O)[C@H]1CC[C@]2(C)[C@@H]1[C@H](O)C[C@@H]1[C@@]3(C)CC[C@H](O[C@@H]4O[C@H](CO)[C@@H](O)[C@H](O)[C@H]4O)C(C)(C)[C@@H]3CC[C@]12C [Ginsenoside Rh2] | 111 ± 2.3 |
| Cc1ccccc1-n1c(Cn2ncc3c(N)ncnc32)nc2cccc(C)c2c1=O | 117 ± 14 |
| COc1ccc2c(c[n+](C)c3c4cc5c(cc4ccc23)OCO5)c1OC [Chelerythrine (chloride)] | 108 ± 1.4 |
| CC(=O)OC(C)(C)/C=C/C(=O)[C@](C)(O)[C@H]1[C@H](O)C[C@@]2(C)[C@@H]3CC=C4[C@H](C[C@H](O)C(=O)C4(C)C)[C@]3(C)C(=O)C[C@]12C [Cucurbitacin B] | 82.9 ± 4.3 |
| O=C([O-])C(Cl)Cl.[Na+] [Sodium†Dichloroacetate] | 110.7 ± 0.021 |
